Laboratory results reported in PubChem BioAssay (Tox21).
Records with an inconclusive call do not appear. A call without a number means that no potency is given here. Activity calls are given as the source filed them. Calls come from the whole dose curve; as a rule, active = well fitted inhibition curve with a large enough effect in the repeat runs; inconclusive = weak or mixed curves; inactive = no such curve, though single readings can be large or run the other way.

Target: Cytochrome P450 2C19 (Homo sapiens) (UniProt P33261)
Assay: Cytochrome P450 Family 2 Subfamily C Member 19 (CYP2C19) small molecule antagonists: luciferase reporter qHTS assay (AID 1671197); note: nearly all actives have a fitted effect of over 65% in size
Details: P450-Glo CYP2C19 enzyme, luciferin luminescence, 1 h; series mostly up to 115 µM
Excerpt: National Center for Advancing Translational Sciences [NCATS]
U.S. Environmental Protection Agency [EPA]
National Institutes of Environmental Health Sciences [NIEHS]
National Toxicology Program [NTP]
U.S. Food and Drug Administration [FDA]
Cytochrome P450 (CYP) enzymes are membrane-bound hemeproteins that play a key role in metabolism of drugs and xenobiotics. Evaluation of the effect of chemicals on CYP isozymes is useful to minimize the adverse drug reactions and toxicities in drug development process. Tox21 chemicals were tested for their effect on CYP enzyme activities by using P450-Glo (TM) screening systems (Promega Corporation, Madison, WI). These systems provide a luminescent method containing proluciferin substrates and are converted to luciferin products by CYP isozymes. The luciferin products formed are detected with a luciferin detection reagent, and the amount of light produced is proportional to CYP activity. P450-Glo (TM) CYP2C19 screening system (Catalog. No. V9880) was used to detect the compounds that interfere in CYP2C19 activity. The positive control compound used for CYP2C19 assay is ketoconazole (Sigma-Aldrich, St. Louis, MO).
Tox21 Assay Protocol Summary:
Two ul of enzyme-substrate mix was dispensed into medium binding white/solid 1536-well plates (Greiner Bio-One North America Inc., Monroe, NC) using a BioRaptr Flying Reagent Dispenser (FRD, Beckman Coulter, Brea, CA). Compounds dissolved in DMSO and positive control (ketoconazole) were transferred to the assay plates at 23 nl using a Pintool station (Wako, San Diego, CA). The assay plates were incubated at room temperature for 10 min. Then 2 ul of NADPH regeneration solution was added to each well of the assay plates using an FRD and incubated at 37C for 1 h. The reaction was stopped by adding 4 ul of detection reagent using an FRD and after 20 min incubation at room temperature the luminescence signal was measured using a ViewLux plate reader (Perkin Elmer, Shelton, CT). Data were expressed as relative luminescence units.
Potency is the fitted concentration of half-maximal effect.

Chain of Cytochrome P450 2C19 (Homo sapiens) (P33261 whole entry, looked up): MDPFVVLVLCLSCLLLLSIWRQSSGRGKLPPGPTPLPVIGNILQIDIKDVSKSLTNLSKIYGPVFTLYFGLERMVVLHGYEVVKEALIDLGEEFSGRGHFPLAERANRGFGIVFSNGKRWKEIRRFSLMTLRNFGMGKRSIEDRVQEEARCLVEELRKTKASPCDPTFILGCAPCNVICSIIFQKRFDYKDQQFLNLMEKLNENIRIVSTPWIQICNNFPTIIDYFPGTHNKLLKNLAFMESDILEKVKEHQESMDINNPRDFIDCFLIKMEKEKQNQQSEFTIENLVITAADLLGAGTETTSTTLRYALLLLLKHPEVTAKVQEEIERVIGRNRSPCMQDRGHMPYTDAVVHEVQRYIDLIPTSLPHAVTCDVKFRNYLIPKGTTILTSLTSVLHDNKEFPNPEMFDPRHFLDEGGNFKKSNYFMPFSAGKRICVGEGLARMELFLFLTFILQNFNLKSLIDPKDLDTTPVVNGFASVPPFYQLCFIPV

Row | Structure (SMILES) | Potency
1 | C#C[C@]1(O)C=C[C@H]2[C@@H]3CCC4=CC(=O)CC[C@@H]4[C@H]3CC[C@@]21CC | 2.75 µM (active)
2 | O=C1CN2CCOC2(c2ccccc2Cl)c2cc(Cl)ccc2N1 (stereo not given) | 6.17 µM (active)
3 | C[N+](=O)[O-] | inactive
4 | CC(COc1ccc(Oc2ccccc2)cc1)Oc1ccccn1 (stereo not given) | 10 µM (active)
5 | COc1cccc(C(=O)NN(C(=O)c2cc(C)cc(C)c2)C(C)(C)C)c1C | 3.56 µM (active)
6 | O=C(Nc1ccccc1)N(Cc1ccc(Cl)cc1)C1CCCC1 | 7.1 µM (active)
7 | CCOP(=S)(OCC)Oc1ncn(-c2ccccc2)n1 | 1 µM (active)
8 | C=C(C)[C@@H]1CC=C(C=O)CC1 | 63.3 µM (active)
9 | COc1ncc(F)c2nc(S(=O)(=O)Nc3c(F)cccc3F)nn12 | inactive
10 | C[C@@H]1CN(C2CCC(C#N)(c3ccc(F)cc3)CC2)CC[C@]1(C(=O)O)c1ccccc1 (stereo not given in full) | inactive
11 | CCC(=O)c1ccccc1 | inactive
12 | CNC(=O)Oc1ccc(N(C)C)c(C)c1 | inactive
13 | CC(C)CC(N(C)C)C1(c2ccc(Cl)cc2)CCC1 (stereo not given) | 9.77 µM (active)
14 | CCOP(=O)(N=C1SCCS1)OCC | inactive
15 | CC(C(=O)c1ccccc1)N(C)C (stereo not given) | 4.9 µM (active)
16 | CN(N=O)C(N)=O | inactive
17 | NC(=O)c1cc([N+](=O)[O-])cc([N+](=O)[O-])c1 | inactive
18 | C[N+](C)=CCl | inactive
19 | CCN(CC)c1nc(C)cc(OP(=S)(OC)OC)n1 | 0.178 µM (active)
20 | [O]=[Cd] | inactive

Row | Structure (SMILES) | Potency
21 | c1cc[c]([Hg][c]2ccccc2)cc1 | 22.4 µM (active)
22 | CCNc1nc(NC(C)C)nc(OC)n1 | 25.2 µM (active)
23 | CCCCC(=O)Cl | inactive
24 | COC(=O)c1c(C(F)F)nc(C(F)(F)F)c(C2=NCCS2)c1CC(C)C | 5.03 µM (active)
25 | BrCCCCCCBr | 25.2 µM (active)
26 | COc1cc(OC)nc(Sc2cccc(Cl)c2C(=O)O)n1 | inactive
27 | CCCSC(=O)N(CCC)CCC | inactive
28 | CC(=O)C(Cl)Cl | inactive
29 | c1cc2c(c(N3CCNCC3)c1)OCCO2 | inactive
30 | O=[N+]([O-])c1ccc2c3c(cccc13)CC2 | 35.6 µM (active)
31 | C[C@H]1CCC[C@H](O)CCCCCc2cc(O)cc(O)c2C(=O)O1 | 22.6 µM (active)
32 | O=C1CN=C(c2ccccc2)c2cc([N+](=O)[O-])ccc2N1 | inactive
33 | CCOC(=O)N(C)C(=O)CSP(=S)(OCC)OCC | 0.126 µM (active)
34 | CCCSP(=S)(OCC)Oc1ccc(Cl)cc1Cl (stereo not given) | 2.24 µM (active)
35 | CCCSC(=O)Cl | inactive
36 | O=C1OC(=O)C2C1C1(Cl)C(Cl)=C(Cl)C2(Cl)C1(Cl)Cl (stereo not given) | inactive
37 | N#Cc1c(Cl)cccc1Cl | inactive
38 | Nc1c(Br)cc([N+](=O)[O-])cc1[N+](=O)[O-] | 50.8 µM (active)
39 | COC(=O)C1=CCCN(C)C1 | inactive
40 | CCN(CC)C(=O)[C@@H]1C=C2c3cccc4[nH]cc(c34)C[C@H]2N(C)C1 | 165 µM (active)
